Screens deposited in PubChem BioAssay by several laboratories.
CHT inh = inhibits the human high affinity choline transporter. Q9GZV3. CHT-expressing cells, membrane potential dye, choline response; hits give low values. B-score at 10 µM. 0.86% of 310,000 active;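 active = B-score over 3 SD under the library average, and starting fluorescence ratio not unusually high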;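 note: choline stimulus applied at its EC90 after an EC20 pre-addition; B-score computed on integrated fluorescence ratio after choline addition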
TAG inh = inhibitors of triacylglycerol accumulation; H9c2 cells, Nile Red lipid (TAG) fluorescence; cells loaded with 200 µM oleic acid; inhibition, % at 12.5 µM; 0.66% of 230,000 active; AID 651582;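 active = pattern-corrected inhibition of lipid staining of at least 50% with the nuclear-stain viability signal not falling by more than 50%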;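 note: 0% = DMSO wells and 100% = triacsin C control wells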
CHT allo act = allosterically activates the human high affinity choline transporter; 0.49% of 310,000 active; CHT-expressing cells, membrane potential dye, choline EC20; hits give high values; LV-AA mutant CHT in HEK293 cells; B-score at 10 µM; AID 488977;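 active = initial fluorescence not abnormally high and integrated response B-score, plate-corrected, over 3 SD above library mean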
Kir21 inh = Kir2.1 (mouse) channel inhibition; P35561; HEK293-Kir2.1, FluxOR thallium flux fluorescence; hits give low values; B-score at 10 µM; 0.85% of 310,000 active;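 active = fluorescence ratio B-score at or below minus 3 SD of library scores, with starting-brightness B-score within 2 SD, cut at about -4.2 in these data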;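 note: channel flux triggered by added potassium and thallium sulfate stimulus; B-score of peak minus minimum fluorescence over baseline after thallium stimulus; more negative B-score means stronger Kir2.1 block with less thallium influx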
Target sequence (P35561 whole entry, looked up): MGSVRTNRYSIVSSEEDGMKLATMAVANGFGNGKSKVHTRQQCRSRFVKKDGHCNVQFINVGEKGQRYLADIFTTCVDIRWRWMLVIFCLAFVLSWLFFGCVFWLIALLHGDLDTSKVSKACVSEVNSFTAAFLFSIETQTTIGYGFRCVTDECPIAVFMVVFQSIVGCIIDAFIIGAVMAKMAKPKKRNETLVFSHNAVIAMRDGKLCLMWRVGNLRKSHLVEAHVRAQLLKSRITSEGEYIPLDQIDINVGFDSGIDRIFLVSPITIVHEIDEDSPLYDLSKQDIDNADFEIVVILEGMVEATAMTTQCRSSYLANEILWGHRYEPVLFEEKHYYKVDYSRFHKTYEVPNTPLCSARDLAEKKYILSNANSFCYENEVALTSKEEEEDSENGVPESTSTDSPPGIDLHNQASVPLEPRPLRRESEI
TAG conf = triacylglycerol accumulation inhibition, confirmation; shares compounds with TAG inh; H9c2 lipid accumulation, Nile Red fluorescence; cells loaded with 200 µM oleic acid; inhibition, % at 12.5 µM; 71% of 990 active; AID 651629;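 active = mean inhibition across replicates of 40% or more; inactive = mean inhibition below 40%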;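 note: plate controls were DMSO only wells for no effect and Triacsin C treated wells for full effect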
Numbers without * were called inactive; i = inactive; . = no result shown. Rows were chosen to be rich in hits. Some 2% of all compounds tested hit in one or more screens of this group.

SMILES	CHT inh	TAG inh	CHT allo act	Kir21 inh	TAG conf
COc1cccc(Nc2nc(C(N)Cc3ccc(F)cc3)cs2)n1 (configuration not stated)	.	20	.	.	.
Cc1cc(C)c2nc(NC(=O)c3ccc([N+](=O)[O-])o3)sc2c1	i	64*	i	0.18	70*
CCN(CC)c1ccc(/C=C2\CCC(/C=C(/C#N)C(=O)Nc3ccccc3F)=C2N2CCOCC2)cc1	.	91*	.	.	65*
CCCCCc1cc(=O)oc2c(C(CCN(CC)CC)c3ccc(OC)cc3)c(OC)cc(OC)c12 (configuration not stated)	i	73*	i	-3.6	68*
O=C(COC(=O)c1cnccn1)Nc1ncc(C(F)(F)F)cc1Cl	.	-23	.	.	.
CN(C)CCCN1c2ccccc2Sc2ccccc21	i	60*	i	-2.1	47*
CCSc1nnc(NC(=O)c2c(-c3ccccc3Cl)noc2C)s1	i	-2	i	0.98	.
Cn1cc(S(=O)(=O)N2CCCC2)cc1C(=O)O	.	22	.	.	.
CC1CC(C)CN(C(=O)c2cccc(N3C(=O)c4ccccc4C3=O)c2)C1 (configuration not stated)	.	12	.	.	.
ON=C1CCCCCCCC1	.	-8	.	.	.
N#CC1(c2ccccc2)CCC(=O)N1Cc1ccccc1 (configuration not stated)	i	-1	i	0.02	.
Clc1cccc(Nc2nc(-c3ccncc3)cs2)c1	i	81*	i	-0.01	59*
CC1(C)CC(=O)C2=C(C1)Oc1nc3ccccc3cc1C2C(C#N)C#N (configuration not stated)	i	81*	i	1.4	60*
Nc1ncnc2c1ncn2C1C=C(CO)C(O)C1O (configuration not stated)	.	75*	.	.	76*
Cc1noc(C)c1-c1ccc2ncnc(NCC3CCCCN3C)c2c1 (configuration not stated)	.	62*	.	.	51*
COc1ccc(C2NCCc3c2[nH]c2ccccc32)cc1CSc1nc2ccccc2s1 (configuration not stated)	i	57*	i	-0.47	51*
CCCOC(=O)c1ccc(NC(=O)CCOc2ccccc2)cc1	i	65*	i	-0.69	61*
COc1cc(OC)cc(C(=O)N2CC(=O)Nc3ccccc32)c1	i	58*	i	-0.08	63*
Cc1cccn2c(=O)c3cc(C(=O)NCCc4ccccc4)c(=N)n(Cc4ccco4)c3nc12	i	.	i	1.3	.
CC(C)N(C)Cc1cn(C)nc1-c1ccc(Oc2ccccc2)cc1	i	7	i	0.39	.
COc1ccc(CNC(=O)/C=C/c2ccc(OCCCF)cc2)cc1OC	i	40	i	-0.7	.
CSc1ccc(C2=C/C(=C3/SC(=S)NC3=O)c3ccccc3O2)cc1	.	59*	.	.	58*
CC(C)c1ccc2c(c1)C(c1ccc(N3CCOCC3)cc1)=NNC(c1cccs1)=N2	i	52*	i	-0.46	29
Cc1ccc(C(O)c2ncc(-c3ccccc3C)[nH]2)cc1F (configuration not stated)	.	-19	.	.	.
c1ccc(CSc2nnc(-c3ccco3)n2Cc2ccco2)cc1	i	-11	i	-1.4	.
SMILES	CHT inh	TAG inh	CHT allo act	Kir21 inh	TAG conf
C#CCN(C[C@@H]1[C@@H](OC(=O)NCc2ccco2)[C@@H](OC(=O)NCc2ccco2)CN(C(=O)OC(C)C)N1C(=O)OC(C)C)S(=O)(=O)c1ccc(C)cc1	.	55*	.	.	62*
COc1ccc(-c2ccc3[nH]c4c(c3c2)CCN2C(=O)[C@@H]([C@H](C)O)[C@@H](N(C)C(=O)Nc3cc(Cl)cc(Cl)c3)C[C@@H]42)cc1	.	62*	.	.	63*
O=S(=O)(NCC(c1cccnc1)N1CCN(Cc2ccccc2)CC1)c1cc(F)ccc1F (configuration not stated)	i	-3	i	-2.2	.
CCCc1nc2oc3c(NCCN(C)C)ncnc3c2c2c1CCCC2	i	58*	i	-0.53	24
O=C(Nc1ccncc1)c1ccc(NS(=O)(=O)c2ccc3[nH]c(=O)[nH]c3c2)cc1	i	-8	i	0.75	.
O=C(Cc1ccc(Br)cc1)NCCCn1ccnc1	i	-7	i	0.15	.
Cc1ccc(OCC(O)Cn2c3ccccc3c3ccccc32)cc1 (configuration not stated)	i	.	i	-0.07	.
Cc1ccc2oc(NC3=NC4(CCCC4)C4=C(CCCC4=O)N3)nc2c1	.	55*	.	.	62*
CN1CCN(/N=C/c2c3ccccc3c(Cl)c3ccccc23)CC1	i	14	i	0.13	.
COc1cccc(Nc2nc(C(N)Cc3ccc(C(F)(F)F)cc3)cs2)n1 (configuration not stated)	.	72*	.	.	37
COc1ccc(C(=O)c2ccc(OC)c(OC)c2)cc1OC	i	17	i	-0.3	.
CN(CC(=O)NNC(=O)Cc1ccccc1F)S(=O)(=O)c1ccc(Cl)cc1	i	4	i	-0.09	.
Cc1ccc2nc3n(c(=O)c2c1)-c1cc2ccccc2cc1C(=O)NC3Cc1ccc(O)cc1 (configuration not stated)	.	64*	.	.	57*
CCOc1ccc(CCNC(=O)c2cc3sc(Cl)cc3n2C)cc1OCC	i	60*	i	-0.31	41*
CC(C)c1ccc(Nc2nc(N3CCOCC3)nc(N3CCOCC3)n2)cc1	.	74*	.	.	91*
COc1cccc(/C=N/NC(=O)CNC(=O)COc2ccccc2)c1O	i	51*	i	1.9	1
CCN(CC)S(=O)(=O)c1ccc(C(=O)Nc2cc(S(=O)(=O)N3CCOCC3)ccc2O)cc1	.	4	.	.	.
Cc1cccc([C@@H]2[C@@H]3C(=O)N(Cc4ccccc4)C(=O)[C@@H]3[C@]3(Cc4ccc(Cl)cc4)C(=O)N(c4cccc(Br)c4)C(=O)N23)c1	i	.	i	1.7	.
Cc1cc(NC(=S)NC(=O)c2ccccc2)ccc1-c1cc2ccccc2oc1=O	i	.	i	-0.92	.
Cc1cccn2c(=O)c3cc(C#N)c(=NC(=O)c4cccs4)n(CCCOC(C)C)c3nc12	i	14	i	0.38	.
C=CC[C@@H](CC(=O)N(CCO)Cc1ccccc1)C(=O)N[C@@H](COC(=O)[C@@H](CC=C)Cc1ccc(F)cc1)Cc1c[nH]c2ccccc12	.	48	.	.	.
COC(=O)c1c(NC(NC(=O)C(C)(C)C)C(Cl)(Cl)Cl)sc2c1CCC2 (configuration not stated)	i	59*	i	0.99	65*
O=C(Cn1nnc2ccccc2c1=O)NC1CCCCC1	i	.	i	0.5	.
COc1cc(OC)c(-c2nn3c(-c4ccco4)nnc3s2)cc1OC	.	54*	.	.	38
COc1ccc(/C=C/C(=O)NC(C)CCc2ccccc2)cc1OC (configuration not stated)	i	.	i	0.7	.
O=c1cc(N2CCN(c3ccccc3)CC2)[nH]c(=O)n1C1CCCCC1	i	63*	i	-0.99	30
CCCCNC(=O)c1sc(=S)n2c1[nH]c(=O)c1ccc(C(=O)NCCc3ccc(OC)c(OC)c3)cc12	i	.	i	-2.4	.
